The results in this text go back to PubChem BioAssay AID504834 (National Center for Advancing Translational Sciences (NCATS), 2011).

Out of some 320,000 compounds screened, about 22,000 (6.9%) were called active. Another 27% or so got no clear call; they are omitted. Calls follow the shape of the dose curve; as a rule, active = well fitted inhibition curve with a large enough effect; inconclusive = small, poorly fitted or top-dose-only effect, or another doubt; inactive = no such curve, though single readings can be large or run the other way. The sample as a whole holds a higher share of actives than the screen did.
% is scaled to controls: 0 for no effect and ±100 for the full control effect; potency is read from the fitted curve at half-maximal effect.

The nature of this assay: Primary qHTS for delayed death inhibitors of the malarial parasite plastid, 96 hour incubation. Particulars: P. falciparum luciferase reporter growth; series mostly up to 28.7 µM; activity change, negative = inhibition: at the top concentration. In outline:
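Readout is luminescence from an integrated firefly luciferase in P. falciparum. Red cells, 2% hematocrit and 0.05% parasitemia final, were cultured with compound through two parasite generations (96 hours) at 37 C, 5% CO2.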
(In qHTS, concentration-response curves come from the screen itself.)
For `CCCCOC(=O)Nc1nnc(CC(=O)NCc2ccccc2)s1`, the “activity change, negative = inhibition” value was -8.9% (inactive).
For `Cc1cc(Cl)ccc1OCCCC(=O)Nc1cccc(-n2cnnn2)c1`, the “activity change, negative = inhibition” value was -2.68% (inactive).
On the same count and under the same terms, for `OC(CNC1CCCC1)COc1ccc(F)cc1` (stereo not drawn) the value was -2.07% (inactive); for `Cc1ccc(S(=O)(=O)/N=C(\N)c2ccc(F)cc2)cc1`, 20.4% (inactive).
As to `Cc1ccc(N2CC(C(=O)N3CCC4(CC3)CC(=O)c3ccccc3O4)CC2=O)cc1C` (stereo not drawn), the Potency is 11.7 µM (active).
For the compound `COc1ccc(C(=O)COC(=O)Cn2cnc3c2c(=O)n(C)c(=O)n3C)c(OC)c1`, the “activity change, negative = inhibition” value was -24.7% (inactive).
Same read-out and setting: next, `CN(Cc1ccccc1)C(=O)CSc1nc2ccccc2[nH]1`: 9.42% (inactive); `O=C(N/N=C/c1ccccn1)c1ccc(S(=O)(=O)N2CCCCCC2)cc1`: 1.52% (inactive); `O=P(O)(CN1CCCCCC1)C1Cc2ccccc2C1`: -49.8% (inactive).
With `O=c1[nH][nH]c(=O)c2cc(N3CCCC3)ccc12`, the Potency was 9.28 µM (active).
Consider `O=C(Cc1c[nH]c2ccccc12)OCCOC(=O)Cc1c[nH]c2ccccc12`, for which the Potency is 5.22 µM (active).
`O=C(NCc1cc(F)cc(C(F)(F)F)c1)C1CCC(=O)N(C2CCCC2)C1` (stereo not drawn): the “activity change, negative = inhibition” value is -15.9% (inactive).
Still for that read-out and setting: for `COc1cc(OC)c(C(=O)OCC(=O)N2CC(=O)Nc3ccccc32)cc1OC` the value was 0% (inactive); for `O=C(CNC(=O)C12CC3CC(CC(C3)C1)C2)OCC(=O)N1CCCCC1`, -0.439% (inactive).
Same read-out and setting: for `CCC1CCCCN1C(=O)CSc1nc(C)cc(C)n1` (stereo not drawn) the value was -20.6% (inactive); for `O=S(=O)(c1cccs1)N1CCN(CCOc2ccccc2)CC1`, 9.87% (inactive).
Still for that read-out and setting: for `O=C(CSc1nnc(-c2ccccc2O)o1)NC1CCCCC1` the value was 64.5% (inactive).
Take `CCOc1ccccc1NC(=O)CCc1nnc2ccc(NCc3ccco3)nn12`: the Potency is 8.28 µM (active).
With `Cc1ccc(S(=O)(=O)N2CCC(C(=O)OCC(=O)N(C)c3ccccc3)CC2)cc1C`, the “activity change, negative = inhibition” value was -10.6% (inactive).
For `O=C(COC(=O)Cc1c[nH]c2ccccc12)NCCc1ccccc1`, the “activity change, negative = inhibition” value was 15.9% (inactive).
On the same count and under the same terms, for `O=C(CCc1c[nH]c2ccccc12)NCCOc1ccccc1` the value was 17.4% (inactive).
For the compound `CCOc1ccc(NC(=O)CCS(=O)(=O)c2ccc3c(c2)CCCN3C(=O)CC)cc1`, the Potency was 9.28 µM (active).
In the case of `COCCN1C(=O)C(=O)/C(=C(/O)c2ccc(S(=O)(=O)N3CCOCC3)cc2)C1c1ccc(OC)c(OC)c1` (stereo not drawn), the “activity change, negative = inhibition” value was -24.2% (inactive).
On the same count and under the same terms, next, `C[C@@H](O)c1nc2ccccc2n1N`: -9.87% (inactive); `CC(C)Oc1cccc(C(=O)C2CCCN(C3CCOCC3)C2)c1` (stereo not drawn): -13.1% (inactive).
As to `Cc1cc(C)c(S(=O)(=O)N2CCCC2CNC(=O)c2ccc3c(c2)OCO3)c(C)c1` (stereo not drawn), the Potency is 11.7 µM (active).
As to `Cc1cccc(N2CC(C)Cn3c2nc2c3c(=O)n(CC(=O)OCc3ccccc3)c(=O)n2C)c1` (stereo not drawn), the Potency was 11.7 µM (active).
Take `O=C(NCCC1=CCCCC1)c1ccc(-n2cncn2)cc1`: the “activity change, negative = inhibition” value was 191% (inactive).
Take `O=C(CSc1nc2[nH]c(=O)[nH]c(=O)c2s1)Nc1cccc(F)c1`: the “activity change, negative = inhibition” value was 1.82% (inactive).
Still for that read-out and setting: next, `O=C(COC(=O)Cc1ccc(F)cc1)Nc1cc(S(=O)(=O)N2CCOCC2)ccc1N1CCCC1`: -12.5% (inactive); `CN(CC(=O)Nc1cccc(F)c1)C(=O)C1CSC2(C)CCC(=O)N12` (stereo not drawn): 20.8% (inactive).
Regarding `CCOC(=O)c1cc(NC(=O)SCC(=O)O)c(C)nc1C`, the Potency was 7.38 µM (active).
Take `CCCCCOC(=O)NCCOC(=O)Nc1ccc(C(=O)OCC)cc1`: the Potency is 11.7 µM (active).
As for `NC(=O)COC(=O)c1ccc2c(c1)C(=O)N(Cc1ccco1)C2=O`, the “activity change, negative = inhibition” value is 18.5% (inactive).
As to `CC(OC(=O)c1ccccc1NCCO)C(=O)Nc1ccnn1C(C)C` (stereo not drawn), the “activity change, negative = inhibition” value is 9.28% (inactive).
Still for that read-out and setting: next, `COc1ccc(NC(=O)/C(Cl)=C(/Cl)S(=O)Cc2ccc(C)cc2)cn1` (stereo not drawn): 0% (inactive).
On the same count and under the same terms, for `COc1ccc(CNC(=O)CNC(=O)c2sc3ccccc3c2Cl)cc1OC` the value was 0.724% (inactive).
In the case of `Cc1ccc(-c2cc(=O)c3ccc(Cl)cc3[nH]2)cc1`, the “activity change, negative = inhibition” value was 9.72% (inactive).
Still for that read-out and setting: next, `COCCN1C(=O)N(c2ccc(Cl)cc2)C(=O)C1CC(=O)Nc1cc(OC)cc(OC)c1` (stereo not drawn): -17% (inactive).
For `CCN(CC)CCN(C(=O)c1ccc(S(=O)(=O)N2CCOCC2)cc1)c1nc2cc3c(cc2s1)OCCO3`, the “activity change, negative = inhibition” value was 24.7% (inactive).
As to `O=C(CSc1cccc[n+]1[O-])NCCCc1ccccc1`, the “activity change, negative = inhibition” value was 23.3% (inactive).
Turning to `CCCOC(=O)C1=C(C)NC2=C(C(=O)C(C(=O)OC)C(C)C2)C1c1ccc(N(C)C)cc1` (stereo not drawn), the “activity change, negative = inhibition” value was 13.8% (inactive).
Still for that read-out and setting: next, `COCCN(C(=O)CCC(=O)Nc1nccs1)C(C(=O)NCCC(C)C)c1ccc(F)cc1` (stereo not drawn): 20% (inactive); `CC(C)CCNC(=O)c1ccc2c(Cl)c3c(nc2c1)CCC3`: 34% (inactive).
For the compound `COc1ccc(Cl)cc1-n1c(C)cc(C(=O)OCC(=O)N2CC(=O)Nc3ccccc32)c1C`, the Potency was 4.15 µM (active).
Consider `CCOC(=O)c1cc(=O)c2ccc(OCc3ccccc3)cc2o1`, for which the “activity change, negative = inhibition” value was 27.5% (inactive).
Same read-out and setting: for `CCN1C(=O)/C(=C2/Sc3ccccc3N2CCCS(=O)(=O)O)SC1=S` the value was 61.5% (inactive); for `CC(=O)Nc1ccc(NC(=O)COC(=O)c2ccccc2C(=O)c2ccccc2)cc1`, -7.56% (inactive); for `CC(CC(=O)Nc1cc(C(F)(F)F)ccc1Cl)c1ccccc1` (stereo not drawn), 4.23% (inactive).
As to `O=C1NN(c2ccccc2)C(=O)/C1=C/c1ccc(-c2cccc(C(=O)O)c2)o1`, the “activity change, negative = inhibition” value is -0.0242% (inactive).
On to `O=C(O)c1ccccc1OCc1ccccc1Cl`, for which the “activity change, negative = inhibition” value was 1.98% (inactive).
As for `COc1ccc(CNC(=O)CCC(=O)Nc2nnc(C(C)C)s2)cc1`, the “activity change, negative = inhibition” value was 0% (inactive).
The same measure, in the same setting: next, `COc1cc2ccccc2cc1C(=O)Nc1nc(C)c(C(C)=O)s1`: 167% (inactive).
